One sequence from PMC7862700, “An all-to-all approach to the identification of sequence-specific readers for epigenetic DNA modifications on cytosine” can be followed below.

Holding throughout (experiment): DAPPL (digital affinity profiling via proximity ligation, sequencing); 10 mM Tris-HCl pH 7.5, 50 mM NaCl, 1 mM DTT, 4% glycerol, room temperature, 30 min; GST-TFs on glutathione beads, 16-mer random dsDNA library, 0.1% formaldehyde crosslink after washing; high values mean tight binding
One test has as its target T1, FEV (Homo sapiens, UniProt Q99581 1-238).
T1 sequence: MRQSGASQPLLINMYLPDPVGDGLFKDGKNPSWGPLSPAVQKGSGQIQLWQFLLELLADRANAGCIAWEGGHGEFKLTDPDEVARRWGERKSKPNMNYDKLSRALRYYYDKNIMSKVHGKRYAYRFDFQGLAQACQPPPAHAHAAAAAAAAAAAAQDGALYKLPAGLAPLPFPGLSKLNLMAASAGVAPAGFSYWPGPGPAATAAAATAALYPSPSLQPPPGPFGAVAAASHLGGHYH
The conditions noted are these: protein: recombinant; tags: N-terminal GST; dsDNA, one strand shown. A digest of the protocol: (§1)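 A tag-only sample was pooled with DNA-barcoded human transcription factors that had been expressed in yeast as GST fusions and captured on glutathione beads. The pools were incubated for 30 min at room temperature with 200 nmole of a random double-stranded 16-mer DNA library in Tris/NaCl/DTT/glycerol buffer, then washed, crosslinked with 0.1% formaldehyde, proximity-ligated (BsaI/T4 ligase, 1 h, 37 °C), PCR-amplified and sequenced on an Illumina NextSeq500. Binding signal is each hexamer's read frequency for a factor divided by its frequency for the tag-only sample.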

The target of a further test is ETV5 (Homo sapiens, UniProt P41161 1-510). The conditions noted are these: protein: recombinant; tags: N-terminal GST; dsDNA, one strand shown. A digest of the protocol:
as §1

For the next test, the target named is HSF1 (Homo sapiens, UniProt Q00613 1-529). As to conditions: protein: recombinant; tags: N-terminal GST; chain copies: 3; dsDNA, one strand shown. Summed up: as §1
For the next test, the target named is T2, SPIC (Homo sapiens, UniProt Q8N5J4 1-248).
T2 sequence: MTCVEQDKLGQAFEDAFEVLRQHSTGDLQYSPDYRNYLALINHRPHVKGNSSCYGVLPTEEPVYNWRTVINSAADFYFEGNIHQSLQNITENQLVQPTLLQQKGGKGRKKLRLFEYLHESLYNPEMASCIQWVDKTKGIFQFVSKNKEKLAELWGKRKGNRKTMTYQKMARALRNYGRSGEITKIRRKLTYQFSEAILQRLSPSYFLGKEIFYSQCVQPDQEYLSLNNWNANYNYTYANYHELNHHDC
As to conditions: protein: recombinant; tags: N-terminal GST; dsDNA, one strand shown. Summed up:
as §1

The next test concerns the target ELF4 (Homo sapiens, UniProt Q99607 1-663). As to conditions: protein: recombinant; tags: N-terminal GST; dsDNA, one strand shown. Summed up:
as §1

A further test deals with T3, ELK4 (Homo sapiens, UniProt P28324-2 1-405).
T3 sequence: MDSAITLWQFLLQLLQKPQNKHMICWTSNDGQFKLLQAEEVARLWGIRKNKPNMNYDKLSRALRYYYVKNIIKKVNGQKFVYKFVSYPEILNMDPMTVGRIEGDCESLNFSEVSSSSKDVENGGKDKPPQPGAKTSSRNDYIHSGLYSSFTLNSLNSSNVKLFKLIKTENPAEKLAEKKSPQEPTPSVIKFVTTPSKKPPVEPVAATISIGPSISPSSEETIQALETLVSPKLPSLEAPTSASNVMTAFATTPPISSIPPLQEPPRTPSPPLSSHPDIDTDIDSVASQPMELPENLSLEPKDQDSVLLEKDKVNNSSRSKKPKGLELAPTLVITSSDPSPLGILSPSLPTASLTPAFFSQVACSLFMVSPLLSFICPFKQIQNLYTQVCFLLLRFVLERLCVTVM
As to conditions: protein: recombinant; tags: N-terminal GST; dsDNA, one strand shown. Summed up: as §1

The target of the next test is T4, ETV2 (Homo sapiens, UniProt O00321 1-342).
T4 sequence: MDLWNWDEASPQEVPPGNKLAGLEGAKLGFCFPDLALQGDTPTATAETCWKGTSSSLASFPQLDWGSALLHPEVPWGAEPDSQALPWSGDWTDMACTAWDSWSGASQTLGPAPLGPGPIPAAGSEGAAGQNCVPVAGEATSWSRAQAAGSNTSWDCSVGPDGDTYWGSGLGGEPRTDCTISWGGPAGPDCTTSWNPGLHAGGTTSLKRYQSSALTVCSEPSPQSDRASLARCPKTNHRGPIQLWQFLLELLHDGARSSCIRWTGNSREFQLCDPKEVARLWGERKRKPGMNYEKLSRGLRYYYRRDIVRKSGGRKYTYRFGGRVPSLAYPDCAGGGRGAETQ
As to conditions: protein: recombinant; tags: N-terminal GST; dsDNA, one strand shown. A digest of the protocol: as §1

The next test has as its target T5, ELF3 (Homo sapiens, UniProt P78545 1-371).
T5 sequence: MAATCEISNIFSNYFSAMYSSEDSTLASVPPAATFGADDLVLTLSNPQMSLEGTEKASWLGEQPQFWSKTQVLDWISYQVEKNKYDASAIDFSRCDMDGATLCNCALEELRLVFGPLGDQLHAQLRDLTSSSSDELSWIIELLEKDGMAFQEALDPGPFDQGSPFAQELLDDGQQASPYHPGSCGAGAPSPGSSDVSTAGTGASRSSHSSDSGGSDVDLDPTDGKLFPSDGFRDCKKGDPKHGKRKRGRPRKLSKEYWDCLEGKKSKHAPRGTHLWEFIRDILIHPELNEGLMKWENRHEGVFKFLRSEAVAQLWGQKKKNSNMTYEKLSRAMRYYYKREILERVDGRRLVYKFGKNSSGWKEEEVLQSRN
The conditions noted are these: protein: recombinant; tags: N-terminal GST; dsDNA, one strand shown. A digest of the protocol:
as §1

In another test the target is CRX (Homo sapiens, UniProt O43186 1-299). As to conditions: protein: recombinant; tags: N-terminal GST; dsDNA, one strand shown. A digest of the protocol:
as §1

In a further test the target is ETV1 (Homo sapiens, UniProt P50549 1-477). The conditions noted are these: protein: recombinant; tags: N-terminal GST; dsDNA, one strand shown. Summed up: as §1
For a further test, the target named is T6, ERF (Homo sapiens, UniProt P50548 1-548).
T6 sequence: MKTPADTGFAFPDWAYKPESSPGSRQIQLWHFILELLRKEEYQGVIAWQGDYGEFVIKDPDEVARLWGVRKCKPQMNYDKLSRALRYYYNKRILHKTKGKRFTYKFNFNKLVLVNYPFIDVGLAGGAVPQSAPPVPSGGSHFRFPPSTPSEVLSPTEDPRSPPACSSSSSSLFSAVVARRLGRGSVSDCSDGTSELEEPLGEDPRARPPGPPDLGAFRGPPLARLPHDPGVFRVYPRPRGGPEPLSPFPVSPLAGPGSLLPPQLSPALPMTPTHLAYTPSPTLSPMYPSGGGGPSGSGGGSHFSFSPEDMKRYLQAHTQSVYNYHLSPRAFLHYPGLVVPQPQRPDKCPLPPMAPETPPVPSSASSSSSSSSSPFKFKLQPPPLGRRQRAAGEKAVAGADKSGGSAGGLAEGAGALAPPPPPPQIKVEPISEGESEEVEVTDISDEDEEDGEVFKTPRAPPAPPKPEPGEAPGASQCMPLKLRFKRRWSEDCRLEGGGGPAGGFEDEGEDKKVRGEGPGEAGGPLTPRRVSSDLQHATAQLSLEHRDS
The conditions noted are these: protein: recombinant; tags: N-terminal GST; dsDNA, one strand shown. Summed up: as §1

A further test deals with T7, ETV3L (Homo sapiens, UniProt Q6ZN32 1-361).
T7 sequence: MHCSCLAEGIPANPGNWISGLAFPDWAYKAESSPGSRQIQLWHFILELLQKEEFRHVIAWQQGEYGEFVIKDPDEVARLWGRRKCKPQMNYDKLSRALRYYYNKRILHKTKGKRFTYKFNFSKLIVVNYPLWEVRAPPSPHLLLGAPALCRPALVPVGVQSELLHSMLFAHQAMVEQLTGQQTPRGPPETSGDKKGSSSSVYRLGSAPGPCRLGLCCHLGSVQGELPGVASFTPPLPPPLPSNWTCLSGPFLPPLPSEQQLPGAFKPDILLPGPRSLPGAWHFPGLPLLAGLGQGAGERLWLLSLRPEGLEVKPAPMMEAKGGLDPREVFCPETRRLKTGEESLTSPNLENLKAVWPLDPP
As to conditions: protein: recombinant; tags: N-terminal GST; dsDNA, one strand shown. Summed up:
as §1

For a further test, the target named is T8, ETS2 (Homo sapiens, UniProt P15036 1-469).
T8 sequence: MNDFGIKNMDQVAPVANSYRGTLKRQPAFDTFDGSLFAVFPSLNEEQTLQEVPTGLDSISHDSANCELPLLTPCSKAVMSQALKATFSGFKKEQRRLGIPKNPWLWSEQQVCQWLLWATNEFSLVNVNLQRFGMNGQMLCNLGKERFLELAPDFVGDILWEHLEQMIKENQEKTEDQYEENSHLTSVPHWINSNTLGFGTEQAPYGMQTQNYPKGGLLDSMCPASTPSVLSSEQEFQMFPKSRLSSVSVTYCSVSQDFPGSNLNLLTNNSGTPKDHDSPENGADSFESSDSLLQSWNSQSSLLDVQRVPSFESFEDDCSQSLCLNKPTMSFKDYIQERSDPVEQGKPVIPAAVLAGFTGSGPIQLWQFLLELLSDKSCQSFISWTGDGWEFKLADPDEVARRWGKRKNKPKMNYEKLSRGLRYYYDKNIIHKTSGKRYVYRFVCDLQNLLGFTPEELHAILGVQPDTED
The conditions noted are these: protein: recombinant; tags: N-terminal GST; dsDNA, one strand shown. Summed up:
as §1

A further test deals with T9, SPDEF (Homo sapiens, UniProt O95238 1-335).
T9 sequence: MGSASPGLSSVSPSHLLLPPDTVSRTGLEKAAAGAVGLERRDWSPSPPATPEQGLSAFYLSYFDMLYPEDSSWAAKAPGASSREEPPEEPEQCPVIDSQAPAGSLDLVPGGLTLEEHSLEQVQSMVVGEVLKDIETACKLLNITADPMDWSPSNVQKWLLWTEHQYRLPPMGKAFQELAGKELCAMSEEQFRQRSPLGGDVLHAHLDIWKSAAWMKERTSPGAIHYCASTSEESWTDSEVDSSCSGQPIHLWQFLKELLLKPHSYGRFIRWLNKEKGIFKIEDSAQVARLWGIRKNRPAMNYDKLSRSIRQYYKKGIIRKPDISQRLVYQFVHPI
As to conditions: protein: recombinant; tags: N-terminal GST; dsDNA, one strand shown. Summed up: as §1

The target in a further test is T10, ETV7 (Homo sapiens, UniProt Q9Y603 1-341).
T10 sequence: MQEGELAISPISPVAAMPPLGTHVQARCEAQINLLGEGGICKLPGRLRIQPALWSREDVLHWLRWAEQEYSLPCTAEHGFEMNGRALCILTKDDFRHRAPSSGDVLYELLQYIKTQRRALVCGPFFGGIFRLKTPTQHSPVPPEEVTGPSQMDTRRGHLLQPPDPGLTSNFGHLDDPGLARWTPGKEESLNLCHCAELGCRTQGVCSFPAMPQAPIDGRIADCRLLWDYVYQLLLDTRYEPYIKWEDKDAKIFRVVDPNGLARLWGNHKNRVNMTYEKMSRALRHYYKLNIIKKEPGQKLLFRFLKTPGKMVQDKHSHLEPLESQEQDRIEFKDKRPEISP
The conditions noted are these: protein: recombinant; tags: N-terminal GST; dsDNA, one strand shown. Summed up:
as §1

Another test has as its target T11, ELF5 (Homo sapiens, UniProt Q9UKW6-2 1-255).
T11 sequence: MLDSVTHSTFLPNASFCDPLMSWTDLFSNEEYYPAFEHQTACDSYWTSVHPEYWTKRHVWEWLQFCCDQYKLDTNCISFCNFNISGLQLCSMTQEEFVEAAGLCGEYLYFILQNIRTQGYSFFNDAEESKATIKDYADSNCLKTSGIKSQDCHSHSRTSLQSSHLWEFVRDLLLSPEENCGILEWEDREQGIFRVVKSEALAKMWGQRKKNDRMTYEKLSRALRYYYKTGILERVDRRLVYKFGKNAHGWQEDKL
The conditions noted are these: protein: recombinant; tags: N-terminal GST; dsDNA, one strand shown. A digest of the protocol: as §1

The target of another test is T12, ETV3 (Homo sapiens, UniProt P41162-2 1-143).
T12 sequence: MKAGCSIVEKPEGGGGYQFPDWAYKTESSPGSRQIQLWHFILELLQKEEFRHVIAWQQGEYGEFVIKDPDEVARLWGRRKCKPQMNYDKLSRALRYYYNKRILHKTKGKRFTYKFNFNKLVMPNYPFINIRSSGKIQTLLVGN
As to conditions: protein: recombinant; tags: N-terminal GST; dsDNA, one strand shown. A digest of the protocol:
as §1

The next test has as its target ETV6 (Homo sapiens, UniProt P41212 1-452). As to conditions: protein: recombinant; tags: N-terminal GST; dsDNA, one strand shown. Summed up: as §1

Chain of CRX (O43186 whole entry): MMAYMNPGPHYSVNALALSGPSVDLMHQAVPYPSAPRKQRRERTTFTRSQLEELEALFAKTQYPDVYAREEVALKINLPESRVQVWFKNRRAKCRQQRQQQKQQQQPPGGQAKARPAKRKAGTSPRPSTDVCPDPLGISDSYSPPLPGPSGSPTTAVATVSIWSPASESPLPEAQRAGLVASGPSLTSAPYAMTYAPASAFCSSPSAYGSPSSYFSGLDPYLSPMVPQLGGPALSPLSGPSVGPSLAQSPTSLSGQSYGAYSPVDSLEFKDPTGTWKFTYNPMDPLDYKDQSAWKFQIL
Chain of ELF4 (Q99607 whole entry): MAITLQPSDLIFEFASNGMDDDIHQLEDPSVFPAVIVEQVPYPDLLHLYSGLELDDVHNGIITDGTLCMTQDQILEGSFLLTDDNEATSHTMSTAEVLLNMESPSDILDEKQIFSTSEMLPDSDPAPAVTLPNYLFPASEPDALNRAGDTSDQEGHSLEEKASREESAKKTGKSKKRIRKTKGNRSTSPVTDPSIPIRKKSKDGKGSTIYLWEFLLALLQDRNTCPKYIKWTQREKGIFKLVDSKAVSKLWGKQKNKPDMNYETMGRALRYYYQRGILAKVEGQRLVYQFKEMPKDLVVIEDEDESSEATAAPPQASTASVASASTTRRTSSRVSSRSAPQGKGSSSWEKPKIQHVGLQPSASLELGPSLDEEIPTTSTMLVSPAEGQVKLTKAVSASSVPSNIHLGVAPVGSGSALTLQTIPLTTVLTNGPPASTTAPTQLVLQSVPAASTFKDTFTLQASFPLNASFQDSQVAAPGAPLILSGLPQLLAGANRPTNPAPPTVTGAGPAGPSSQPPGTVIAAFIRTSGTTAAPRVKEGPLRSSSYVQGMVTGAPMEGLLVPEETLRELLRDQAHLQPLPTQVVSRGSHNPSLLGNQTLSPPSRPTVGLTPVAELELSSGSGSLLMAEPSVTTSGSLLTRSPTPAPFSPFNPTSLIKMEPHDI
Chain of ETV6 (P41212 whole entry): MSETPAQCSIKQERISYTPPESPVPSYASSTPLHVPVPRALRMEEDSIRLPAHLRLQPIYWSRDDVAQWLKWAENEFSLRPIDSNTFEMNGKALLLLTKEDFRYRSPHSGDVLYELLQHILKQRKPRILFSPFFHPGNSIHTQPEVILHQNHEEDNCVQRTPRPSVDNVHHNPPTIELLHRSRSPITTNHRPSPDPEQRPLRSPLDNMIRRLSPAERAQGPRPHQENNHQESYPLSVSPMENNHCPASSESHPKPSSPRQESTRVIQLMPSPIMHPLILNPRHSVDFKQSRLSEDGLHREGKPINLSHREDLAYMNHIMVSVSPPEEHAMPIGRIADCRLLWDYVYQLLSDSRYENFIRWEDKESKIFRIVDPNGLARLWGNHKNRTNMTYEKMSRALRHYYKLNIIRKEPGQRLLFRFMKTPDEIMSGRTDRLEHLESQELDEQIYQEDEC
Chain of ETV1 (P50549 whole entry): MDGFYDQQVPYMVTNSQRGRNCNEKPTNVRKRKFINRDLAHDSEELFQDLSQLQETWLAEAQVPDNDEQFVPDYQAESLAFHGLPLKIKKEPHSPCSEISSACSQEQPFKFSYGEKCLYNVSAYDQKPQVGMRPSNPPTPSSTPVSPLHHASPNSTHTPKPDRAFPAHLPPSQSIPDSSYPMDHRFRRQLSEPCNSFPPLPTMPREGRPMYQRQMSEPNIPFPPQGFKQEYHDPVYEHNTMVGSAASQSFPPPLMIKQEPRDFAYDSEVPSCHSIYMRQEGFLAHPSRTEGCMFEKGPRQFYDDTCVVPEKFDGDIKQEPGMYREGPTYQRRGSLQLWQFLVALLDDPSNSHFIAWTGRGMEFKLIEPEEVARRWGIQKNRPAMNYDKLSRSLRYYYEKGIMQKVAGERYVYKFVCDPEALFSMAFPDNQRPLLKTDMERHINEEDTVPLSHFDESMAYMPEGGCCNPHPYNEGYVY
Chain of ETV5 (P41161 whole entry): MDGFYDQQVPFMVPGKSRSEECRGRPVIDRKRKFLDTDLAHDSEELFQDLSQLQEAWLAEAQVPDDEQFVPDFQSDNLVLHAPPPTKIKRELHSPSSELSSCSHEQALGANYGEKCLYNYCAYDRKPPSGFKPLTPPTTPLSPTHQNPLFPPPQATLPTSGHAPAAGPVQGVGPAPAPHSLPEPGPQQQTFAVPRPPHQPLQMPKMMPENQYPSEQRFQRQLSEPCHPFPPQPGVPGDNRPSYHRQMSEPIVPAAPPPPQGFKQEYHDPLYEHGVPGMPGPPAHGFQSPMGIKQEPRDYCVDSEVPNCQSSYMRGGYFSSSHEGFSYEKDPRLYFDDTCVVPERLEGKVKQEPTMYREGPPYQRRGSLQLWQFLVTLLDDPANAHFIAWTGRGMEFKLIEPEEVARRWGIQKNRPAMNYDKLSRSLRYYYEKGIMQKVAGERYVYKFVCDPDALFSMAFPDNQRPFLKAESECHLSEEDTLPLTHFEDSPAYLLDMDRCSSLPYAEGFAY
Chain of HSF1 (Q00613 whole entry): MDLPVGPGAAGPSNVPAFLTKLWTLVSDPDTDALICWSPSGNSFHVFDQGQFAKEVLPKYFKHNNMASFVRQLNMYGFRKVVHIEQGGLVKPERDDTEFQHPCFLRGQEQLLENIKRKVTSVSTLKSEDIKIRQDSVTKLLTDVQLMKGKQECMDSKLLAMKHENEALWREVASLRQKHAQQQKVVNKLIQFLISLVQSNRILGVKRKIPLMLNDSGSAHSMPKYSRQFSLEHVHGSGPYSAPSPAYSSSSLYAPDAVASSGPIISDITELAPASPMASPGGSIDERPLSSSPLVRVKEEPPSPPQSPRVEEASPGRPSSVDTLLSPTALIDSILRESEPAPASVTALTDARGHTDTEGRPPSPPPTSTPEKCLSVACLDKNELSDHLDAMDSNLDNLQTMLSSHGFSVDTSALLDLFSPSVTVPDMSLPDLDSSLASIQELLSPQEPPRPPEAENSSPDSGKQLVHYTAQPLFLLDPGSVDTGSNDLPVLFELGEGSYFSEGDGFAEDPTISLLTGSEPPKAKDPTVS

Take TACTCC: the binding signal with FEV was 1.25 fold enrichment (6-mer frequency, TF over GST control); in the test with ETV5 it was 1.27 fold enrichment (6-mer frequency, TF over GST control); in the test with HSF1, 1.18 fold enrichment (6-mer frequency, TF over GST control); with SPIC, 1.23 fold enrichment (6-mer frequency, TF over GST control); with ELF4, 1.26 fold enrichment (6-mer frequency, TF over GST control); with ELK4 it was 1.19 fold enrichment (6-mer frequency, TF over GST control). The binding signal with ETV2 was 1.25 fold enrichment (6-mer frequency, TF over GST control); with ELF3, 1.11 fold enrichment (6-mer frequency, TF over GST control); with CRX, 1.26 fold enrichment (6-mer frequency, TF over GST control); with ETV1 it was 1.24 fold enrichment (6-mer frequency, TF over GST control); in the test with ERF, 1.34 fold enrichment (6-mer frequency, TF over GST control); with ETV3L, 1.26 fold enrichment (6-mer frequency, TF over GST control). For the same sequence, the binding signal in the test with ETS2 is 1.37 fold enrichment (6-mer frequency, TF over GST control); with SPDEF, 1.29 fold enrichment (6-mer frequency, TF over GST control); with ETV7, 1.21 fold enrichment (6-mer frequency, TF over GST control); with ELF5, 1.15 fold enrichment (6-mer frequency, TF over GST control); in the test with ETV3, 1.33 fold enrichment (6-mer frequency, TF over GST control); with ETV6 it was 1.23 fold enrichment (6-mer frequency, TF over GST control).
